Shown are actives, neighbours in structure and some others; about 19% of the full set was active somewhere.
HT1080 IDH1KD tx = HT-1080 IDH1 knockdown cell toxicity (counter line); Potency, µM (series often up to 46.1 µM), without a hit: at the highest dose activity, negative = toxicity, usual class: cytotoxic; HT-1080 IDH1 knockdown viability, ATP luminescence, 48 h; actives 2% (n = 360,000); AID 686971;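 also: 0% = DMSO wells and -100% = cell-free medium wells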
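CellTiter-Glo luminescence after 48 h compound exposure at 37 degrees C of IDH1-knockdown HT-1080 cells in 5% FBS RPMI. %Activity scaled between DMSO wells and cell-free media wells, with curves fitted and assigned curve classes.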
KB-3-1 tox = KB-3-1 parental cell cytotoxicity; AID 1347075; Potency, µM (highest dose often 46.1 µM), actives largely listed as cytotoxic; actives 1.4% (n = 400,000); KB-3-1 viability, CellTiter-Glo ATP luminescence, 72 h; also: nearly all actives have a fitted effect of over 60% in size
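Cells are dispensed, compounds pinned in, plates held at 37 °C for 72 h, then CellTiter-Glo is added and luminescence read after 10 minutes. Cell line: parental KB-3-1 in phenol-red-free DMEM, 10% FBS.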
KB-V1 cytotox = KB-V1 MDR subline cytotoxicity. AID 1347076. KB-V1 MDR cells viability, CellTiter-Glo, 72 h. actives 3.4% (n = 400,000). Potency, µM (series often up to 46.1 µM), usual class: cytotoxic; also: nearly all actives have a fitted effect of over 60% in size
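KB-V1 MDR subline cells in DMEM (phenol-red free, 10% FBS) exposed to compounds in qHTS concentration series for 72 h at 37 degrees C. Viability read by CellTiter-Glo luminescence; concentration-effect curves fitted after normalization and correction.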
HT1080-NT tox = kills 2HG-producing HT-1080-NT fibrosarcoma cells; HT-1080-NT fibrosarcoma viability, CellTiter-Glo ATP luminescence, 48 h; Potency, µM (titrated, usually from 46.1 µM), for inactives: top-dose activity, negative = less viability, actives largely listed as cytotoxic; actives 1.6% (n = 360,000); AID 686970;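 also: NT is the 2HG producing partner of a matched IDH1 knockdown line; 0% = DMSO-treated cells and -100% = media-only wells without cells; nearly all actives have a fitted effect of over 55% in size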
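750 cells/well, RPMI + 5% FBS; 2 h settle, compound pin-transfer, 48 h at 37 degrees C. CellTiter-Glo 10 min RT, luminescence. Normalized to DMSO and media-only wells.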
TDP1 cell noCPT = qHTS for Inhibitors of human tyrosyl-DNA phosphodiesterase 1 (TDP1): qHTS in cells in absence of CPT | actives 15% (n = 420,000) | AID 686978, 2013 | DT40 Tdp1-/- hTDP1 cells, no CPT, ATP luminescence, 48 h | Potency, µM (highest dose often 46.2 µM), without a hit: at the top dose activity change, negative = growth inhibition, usual class: inhibitors; also: nearly all actives have a fitted effect of over 55% in size
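DT40 Tdp1-/-;hTDP1 cells, no CPT (DMSO vehicle only), 400 cells/well; compounds pin-transferred; ≥48 hr, 37 °C; CellTiter-Glo 30 min RT dark, luminescence read.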
DT40 TDP1 CPT = growth inhibition of DT40 Tdp1-/-;hTDP1 cells with camptothecin (screen for TDP1 inhibitors). chicken DT40 Tdp1-/-;hTDP1 cells + 20 nM CPT, ATP luminescence, 48 h. Potency, µM (series often up to 46.2 µM), for the others: at the top dose activity change, negative = growth inhibition, usual class: inhibitors. actives 12% (n = 420,000); also: nearly all actives have a fitted effect of over 55% in size
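Chicken DT40 Tdp1-/- cells stably complemented with human TDP1 were seeded at 400 cells/well in medium containing 20 nM camptothecin, exposed to pin-transferred compounds, and grown at 37 °C for at least 48 hr. Viability was read as ATP luminescence.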
Active calls of the source: *; i = inactive; u = inconclusive; x = no result shown; [ ] = dose if it differs, or a comment. Calls follow the shape of the dose curve; as a rule, active = well fitted curve in the direction sought with a large enough effect; inconclusive = small, poorly fitted or top-dose-only effect, or another doubt; inactive = no such curve, though single readings can be large; an effect the other way counts as inactive or inconclusive. Unless noted, % is scaled to controls: 0 for no effect and ±100 for the full control effect; potency is read from the fitted curve at half-maximal effect.

SMILES	HT1080 IDH1KD tx	KB-3-1 tox	KB-V1 cytotox	HT1080-NT tox	TDP1 cell noCPT	DT40 TDP1 CPT
Cc1ccc(-c2cc(C(=O)Nc3ccccc3C(N)=O)c3ccccc3n2)o1	-29%	i	u	-24%	10µM*	15µM*
COc1cc(CNC(C)(C)CO)cc(Br)c1OCc1ccc(Cl)cc1	u	u	23µM*	u	u	u
COc1ccc(NC(=O)Cn2c(SCc3cccc(Cl)c3)nc3ccncc32)c(OC)c1OC	x	i	i	x	u	21µM*
Brc1ccc(CNc2nc3ccccc3n2CCN2CCCCC2)cc1	u	i	i	u	23µM*	u
Cc1cc(C)cc(NC(=O)CN2CCN(c3ccccc3)CC2)c1	-12%	i	i	8%	u	-18%
CC(C)(C)NC(=O)C(c1ccco1)N(C(=O)Cn1nnc(-c2ccc(F)cc2)n1)c1cccc(F)c1 (configuration not stated)	6%	i	i	4%	21µM*	u
Brc1cccc(CNc2nc3ccccc3n2CCN2CCCCC2)c1	-27%	i	i	u	u	u
Cc1ccc(CNC(=O)CCC2CCCN(Cc3cccc4ncccc34)C2)o1 (configuration not stated)	-32%	i	i	-4%	u	u
Cc1cc([N+](=O)[O-])nn1CC(=O)c1ccccc1	-15%	i	i	-1%	0%	-5%
N#Cc1ccccc1CSc1nnc(-c2ccccc2)o1	x	i	u	x	x	x
O=C(CNc1ccccc1)N/N=C/c1c(O)ccc2ccccc12	12µM*	16µM*	i	10µM*	6.5µM*	10µM*
O=C(NCc1cccnc1)c1cc(C2CCCCN2C(=O)c2cccs2)on1 (configuration not stated)	18%	i	i	26%	-26%	-29%
CCc1ccccc1NC(=O)N1CCc2cc(OC)c(OC)cc2C1CC(=O)OC (configuration not stated)	x	x	x	x	18µM*	u
c1ccc(C[C@H]2CN=C(Nc3ccccc3)N2CC2CCCCC2)cc1	-15%	i	i	u	u	16µM*
Cc1ccc(NC(=O)c2ccc(NCCN)c([N+](=O)[O-])c2)cc1Cl	-2%	i	u	0%	21µM*	u
Cc1ccc(-c2nc(C(=O)NC3CCCCCC3)no2)cc1	-5%	i	i	-5%	18µM*	u
c1ccc(N2CCN(c3ccccc3)C2c2cccnc2)cc1	-1%	i	i	-1%	u	u
CCOc1ccc(N(CC)C(=O)CSc2n[nH]c(-c3ccccc3)n2)cc1	x	i	u	x	u	u
COc1ccccc1CNc1nc(NCCOc2ccccc2)c2sccc2n1	u	u	21µM*	u	5.8µM*	5.8µM*
Nc1nc(CN2CCC(Cc3ccccc3)CC2)nc(Nc2ccccc2)n1	-1%	u	i	-17%	23µM*	18µM*
COC(=O)c1ccc(CSc2nnc(CNC(=O)COc3ccc(Cl)cc3)o2)o1	0%	i	u	-13%	u	16µM*
Cc1ccc(SC(C)C(=O)Nc2ccccc2C(=O)N2CCOCC2)cc1 (configuration not stated)	11%	i	i	9%	-4%	-2%
O=C(CSc1nnc(C2CCCCC2)n1-c1ccccc1)NCc1ccco1	3%	i	i	6%	8.2µM*	u
CCOC(=O)Sc1nc2ncncc2[nH]1	-7%	i	u	-6%	4%	5%
COc1cc(OC)cc(N(C(=O)CNC(=O)c2ccco2)C(C(=O)NCC2CCCO2)c2ccccc2)c1 (configuration not stated)	-11%	u	i	-22%	u	-27%
SMILES	HT1080 IDH1KD tx	KB-3-1 tox	KB-V1 cytotox	HT1080-NT tox	TDP1 cell noCPT	DT40 TDP1 CPT
Cc1ncc2c(c1CNC(=O)c1cncs1)CCN(C(=O)c1ccc(C(F)(F)F)cc1)C2	x	x	x	x	-14%	-15%[9.04 µM]
O=C(CS(=O)(=O)Cc1ccccc1)Nc1ccc(S(=O)(=O)N2CCOCC2)cc1	8%	i	i	7%	-11%	-23%
CCOc1ccccc1N=C1SCC(C)N1C(=O)C1CCN(c2ncnc3sc(C)c(C)c23)CC1 (configuration not stated)	-3%	i	u	3%[9.24 µM]	15µM*	21µM*
O=C(c1ccccc1Cc1ccccc1)N1CCN(S(=O)(=O)c2ccccc2[N+](=O)[O-])CC1	-19%	i	u	-5%	u	u
CCOc1ccccc1C(=O)N/N=C/c1coc2ccc(C)cc2c1=O	u	i	i	u	u	18µM*
O=C(CCC1CCCC1)Nc1ccccc1-c1ccccc1	-5%	i	18µM*	-1%	u	-1%

Compound activity deposited in PubChem BioAssay by National Center for Advancing Translational Sciences (NCATS).
